This is a sample that favours compounds with a hit; in the whole collection about 0.79% have one here.
iPSC survival up: enhancers of human iPSC single-cell survival; AID 602274; hiPSC single-cell survival, ATPlite luminescence; 100% = ROCK inhibitor wells, 0% = DMSO; 360,000 compounds, 0.044% hits; survival enhancement, % at 20 µM; in the data active = survival enhancement above about 18%;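 also: cells exposed to compounds for 16 hours before the ATP read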
DAGLB inhibitor: blocks human DAGLB lipase activity; Q8NCG7; HEK293T DAGLB membrane lysate, EnzChek fluorogenic substrate; AID 504411; inhibition, % at 5.17 µM; 340,000 compounds, 0.059% hits; in the data active = inhibition above about 34%
LANA-H2A inh: blocks KSHV LANA binding to histone H2A/H2B. inhibition, % (concentration not given with the values). 320,000 compounds, 0.6% hits. Q9QR71. cell-free LANA-H2A/H2B peptide, fluorescence polarization; in the data active = inhibition mostly above about 10%, no sharp cut-off; inactive = mostly below about 6.7%
HDAC3 inhib: blocks human histone deacetylase 3; 320,000 compounds, 0.15% hits; O15379; AID 2718; recombinant HDAC3, fluorogenic peptide/trypsin coupled, fluorescence; inhibition, % at 8.3 µM; in the data active = inhibition above about 26%, passing the limit was not always enough; inconclusive = no clear call, values can overlap the other calls
Target sequence (O15379 whole entry, looked up): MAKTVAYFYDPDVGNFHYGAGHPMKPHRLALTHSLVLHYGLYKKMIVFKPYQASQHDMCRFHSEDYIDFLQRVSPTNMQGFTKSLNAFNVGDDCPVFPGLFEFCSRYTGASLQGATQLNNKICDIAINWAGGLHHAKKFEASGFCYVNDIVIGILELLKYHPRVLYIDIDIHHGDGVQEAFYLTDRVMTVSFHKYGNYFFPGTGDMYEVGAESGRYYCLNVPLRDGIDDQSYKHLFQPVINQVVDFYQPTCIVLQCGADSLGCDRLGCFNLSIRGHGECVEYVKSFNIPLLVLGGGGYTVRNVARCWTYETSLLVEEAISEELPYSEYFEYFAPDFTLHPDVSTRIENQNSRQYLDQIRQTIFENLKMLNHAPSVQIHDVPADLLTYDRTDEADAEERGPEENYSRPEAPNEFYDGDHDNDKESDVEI
A number is an active result; i = inactive; ? = inconclusive; nt = no result shown; ! = not confirmed by another sample.

SMILES | iPSC survival up | DAGLB inhibitor | LANA-H2A inh | HDAC3 inhib
Cc1cn([C@H]2C[C@H](O)[C@@H](/C=C/C(=O)NCCN3CCOCC3)O2)c(=O)[nH]c1=O | i | nt | nt | nt
Cc1cc(C(=O)N2CCC(C(N)=O)CC2)c(C)o1 | i | i | i | i
COc1cccc2c1C(=O)c1c(O)c3c(c(O)c1C2=O)C[C@@](O)(C(=O)CO)C[C@@H]3O[C@H]1C[C@H](N)[C@H](O)[C@H](C)O1 | i | i | 25 | i
Cc1ccc(S(=O)(=O)N2CCN(C(=O)C3CC3C)CC2)c(C)c1 (stereo unspecified) | i | i | i | i
COc1ccc2[nH]c3c(c2c1)CCNC3c1ccc([N+](=O)[O-])o1 (stereo unspecified) | i | i | 21 | i
N#Cc1ccccc1/C=N/Nc1nc(-c2ccccc2)c2cc(Cl)ccc2n1 | i | i | 55 | i
Clc1ccc(-c2nnc3sc(-c4ccc(Br)o4)nn23)cc1 | i | i | 46 | i
Cc1ccc(NNC(=O)C(O)(c2cccc(C(F)(F)F)c2)c2cccc(C(F)(F)F)c2)cc1 | i | i | i | 41
COc1ccc(CCNC(=O)c2cc(C)oc2C)cc1 | i | i | 14.1 | i
COc1ccc(C(=O)N2CCOC2CNC(=O)C(=O)NCCc2ccc(OC)c(OC)c2)cc1 (stereo unspecified) | i | i | i | i
CC(C)(C)C(=O)N1CCCC1C(=O)O (stereo unspecified) | i | i | 27.6 | i
Nc1nnc(-c2cccc(Cl)c2Cl)c(N)n1 | i | i | 11! | i
CN(C)/C(=N\S(=O)(=O)c1ccccc1)c1ccc(F)cc1 | i | i | 16 | i
O=C(CCC1CCCC1)NNC(=O)c1ccc(F)cc1 | i | i | 50 | i
Cc1[nH]c2ccc(C(=O)OC(C)C(=O)NC3(C#N)CCCCC3)cc2c1C (stereo unspecified) | i | i | i | i
CCC(C(=O)Nc1ccc2[nH]ncc2c1)c1ccccc1 (stereo unspecified) | 62 | i | i | i
O=C(Nc1ccccc1OC(F)F)c1ccc(N2CCCC2=O)cc1 | i | i | nt | nt
O=C(CCNC(=O)c1ccc([N+](=O)[O-])cc1)Nc1cccc(S(=O)(=O)N2CCCCCC2)c1 | i | i | 12 | i
CCn1c2ccccc2c2cc(NC(=O)c3ccc(C)c([N+](=O)[O-])c3)ccc21 | i | i | i | i
COc1ccc(C(Sc2ccccc2)c2ccccc2)cc1OC (stereo unspecified) | i | i | 12 | i
Cc1ccc(C2=NN(CC(=O)NCCN(CC(C)C)CC(C)C)C(=O)CC2)cc1 | i | i | 15 | i
CCOC(=O)C(Cc1ccccc1)C(=O)NCc1ccccc1 (stereo unspecified) | i | i | i | i
Cc1ccc(-c2ccc(/C=C(\C#N)C(N)=S)n2C)cc1 | i | i | 26 | i
CCOC(=O)c1c(C)oc2cc(Cl)c(O)c(CN(C)C)c12 | i | i | i | i
C[C@H]1C[C@H]2[C@@H]3CCC4=CC(=O)C=C[C@]4(C)[C@@]3(F)[C@@H](O)C[C@]2(C)[C@@]1(O)C(=O)CO | i | i | i | i
SMILES | iPSC survival up | DAGLB inhibitor | LANA-H2A inh | HDAC3 inhib
O=C1NC[C@H](Cc2ccc(O)cc2)N(C[C@@H]2CCCN2C[C@H](Cc2ccccc2)N2C[C@H](Cc3ccc(O)cc3)N(CC3CCCCCC3)C(=O)C2=O)C1=O | i | nt | nt | nt
CC(N=C(NC#N)Nc1ccncc1)C(C)(C)C (stereo unspecified) | i | i | 48! | i
Cc1ccc(-c2nc(N)s[n+]2-c2ccccc2)cc1 | i | i | i | 62
Cc1ccc(S(=O)(=O)NCCNC(=O)c2ccc(C)nc2)cc1 | i | i | i | i
Cc1cc2c(cc1C)NC(=O)C(C)CN2 (stereo unspecified) | i | i | nt | nt
COC(=O)c1ccc(OC(=O)c2ccccn2)cc1 | i | i | i | 46.1
Cc1nc2ccccc2n2c(O)c(CC(=O)O)cc12 | i | i | 27 | i
NC1=NN=C(c2ccc3c(c2)OCCO3)CS1 | i | i | i | 49
CC(=O)NC(Cc1cccc(C)c1)C(=O)NC1CCN(S(=O)(=O)c2ccccc2)CC1 (stereo unspecified) | i | i | 13 | i
C#CCSc1nncn1C(=O)/C=C/c1ccccc1 | nt | nt | i | 73
Cc1nc2nc(SCC(=O)NCCCN3CCCCC3)nn2c(C)c1Cc1ccccc1 | i | i | i | i
CC(C)n1cc(CN2CCC(Oc3ccc(C(=O)N4CCCC4)cc3)CC2)cn1 | i | i | 48.6 | i
O=C(Nc1ccncc1)c1cc(S(=O)(=O)N2CCCCC2)ccc1Cl | i | i | i | i
CC(C)C[C@@H]1Cc2[nH][nH]c(=O)c2[C@H](C(C)C)O1 | i | nt | nt | nt
Cc1noc(C)c1C(=O)N1CCCC(Nc2ccc(C(C)C)cc2)C1 (stereo unspecified) | i | i | 21 | i
COc1ccc(C(=O)C2CCCN(C(=O)c3cc(C(C)C)no3)C2)cc1F (stereo unspecified) | i | i | i | i
COc1cc(CNCCc2ccccc2)ccc1OCC(N)=O | i | i | 19.6 | i
COC(=O)C[C@H]1c2cc(C(F)(F)F)ccc2S(=O)(=O)N1C1CCCC1 | i | i | i | i
CCOC(=O)N1CCN(C(=O)c2cc3c(=O)n4cccc(C)c4nc3s2)CC1 | i | i | i | i
CCO[C@H]1OC(C(=O)NCc2nc3ccccc3[nH]2)=C[C@@H](C2CCCCC2)[C@@H]1CCCO | i | i | 18 | i
COc1ccccc1NC(=O)CC(=O)c1ccccc1 | i | i | i | i
O=C(Oc1oc(-c2ccco2)nc1C=Nc1ccccc1)c1ccoc1 | i | i | i | 90
COc1cc2cc(CCO)oc(=O)c2cc1OC | i | i | i | i
NC(=S)NN=C(c1ccc(F)cc1)C1CC1 | i | i | nt | nt
O=S(=O)(NCCCc1ccccc1)c1ccccc1 | i | i | i | i
SMILES | iPSC survival up | DAGLB inhibitor | LANA-H2A inh | HDAC3 inhib
O=C1C2C3C=CC(C2C(=O)N1CCO)C1C(=O)N(CCO)C(=O)C31 (stereo unspecified) | i | i | i | i
Cc1ccc(C2=CC(c3cccs3)n3nnnc3N2)cc1 (stereo unspecified) | i | i | 23 | i
COc1ccc2[nH]c3c(c2c1)CCN1C(=O)C(CC(=O)NCCC2=CCCCC2)C[C@H](C(=O)N2CCCCC2)[C@@]31CCc1ccccc1 (stereo partly specified) | i | i | nt | nt
FC(F)(F)c1cc(CCN2CCNC[C@H]2Cc2cccc3ccccc23)cc(C(F)(F)F)c1 | i | i | i | 32
CC(=O)Nc1ccc(NC(=O)Nc2ccc(C)c(C)c2)cc1 | i | i | i | i
COc1ccc(CCN2CC(C(=O)N(C)CC(=O)Nc3ccc(F)c(F)c3F)CC2=O)cc1OC (stereo unspecified) | i | i | nt | nt
COc1ccc(C2=NN(C(=O)c3ccco3)C(c3cc4ccccc4nc3Cl)C2)cc1 (stereo unspecified) | nt | nt | i | i
CCOc1ccccc1C(=O)Nc1cc(C)ccc1NC(=O)c1ccco1 | i | i | i | i
COc1ccc(C(C(=O)NC(C)(C)C)N(Cc2ccccc2)C(=O)CCC(=O)Nc2cc(C)on2)cc1 (stereo unspecified) | i | i | i | i
Cc1c(-n2c(SCC(=O)NC(C)C)nc3ccccc3c2=O)c(=O)n(-c2ccccc2)n1C | i | i | i | i
Cc1cc(C)nc(-n2ncc(C#N)c2N)n1 | i | i | 11 | i
O=C(NCCN1CCOCC1)c1cc(-c2ccc(F)cc2)on1 | i | i | 182 | i
